The record followed here is PubChem BioAssay.

The other results are listed elsewhere or left out. Active and inactive are the calls of the source. Unless noted, no stated cut-off is given here; in the data, active means activity above about 50%; inactive means the rest.

Assay [1] concerns the target Tumor necrosis factor receptor superfamily member 10B (Homo sapiens) (UniProt O14763). As to the kind of experiment: viability loss of caspase-8 NB7 cells with TRAIL – with/without TRAIL, luminescence panel, confirmation (AID 651596). To be noted: NB7 neuroblastoma + caspase-8, TRAIL sensitization, NB7 Caspase-8, with TRAIL, mean of runs, at 10 µM, stronger effect = higher value.

Experiment in assay [2]: as above
The conditions noted are these: NB7 neuroblastoma + caspase-8, without TRAIL, NB7 Caspase-8, without TRAIL, mean of runs, at 10 µM.

For assay [3], the target named is 72 kDa type IV collagenase (Homo sapiens) (UniProt P08253). Briefly: human MMP-2 inhibitors, single-point check – biochemical, fluorescence, single concentration, counter-screen for CSN deneddylation inhibitor project, confirmation (AID 720655;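 active means corrected plate-normalized z-score of 5 or more, or -5 or less, or inhibition of 15% or more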;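 further: plate controls were DMSO wells with enzyme for no effect and buffer wells lacking MMP-2 for full effect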). The conditions noted are these: recombinant MMP-2, FRET substrate fluorescence, 60 min; at 16.6 µM. Background: A counterscreen serves to expose hits that act by an unwanted route or on another target.

Another assay has as its target Prothrombin (Bos taurus) (UniProt P00735). Briefly: thrombin cleavage blockers, FP readout – biochemical, fluorescence polarization, single concentration, counter-screen for CSN deneddylation inhibitor project, confirmation (AID 720656;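 active means inhibition at or above a set limit, with a fluorescence interference ratio between 0.5 and a set maximum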). To be noted: bovine thrombin cleavage of Ub4-pepOG, at 16.6 µM, stronger effect = higher value.

Tumor necrosis factor receptor superfamily member 10B (Homo sapiens), sequence (O14763 whole entry, looked up): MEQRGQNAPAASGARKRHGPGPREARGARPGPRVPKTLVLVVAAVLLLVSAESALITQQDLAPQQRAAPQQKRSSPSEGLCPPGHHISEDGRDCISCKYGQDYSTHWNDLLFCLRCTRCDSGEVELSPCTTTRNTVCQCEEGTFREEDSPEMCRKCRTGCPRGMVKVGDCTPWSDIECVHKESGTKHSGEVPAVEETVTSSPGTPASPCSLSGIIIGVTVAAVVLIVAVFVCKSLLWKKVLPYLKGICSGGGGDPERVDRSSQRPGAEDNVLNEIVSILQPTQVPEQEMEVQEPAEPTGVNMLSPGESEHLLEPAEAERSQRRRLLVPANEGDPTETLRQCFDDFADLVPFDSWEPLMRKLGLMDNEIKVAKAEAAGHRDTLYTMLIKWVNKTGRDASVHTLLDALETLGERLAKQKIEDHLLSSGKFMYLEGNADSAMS
Prothrombin (Bos taurus), sequence (P00735 whole entry, looked up): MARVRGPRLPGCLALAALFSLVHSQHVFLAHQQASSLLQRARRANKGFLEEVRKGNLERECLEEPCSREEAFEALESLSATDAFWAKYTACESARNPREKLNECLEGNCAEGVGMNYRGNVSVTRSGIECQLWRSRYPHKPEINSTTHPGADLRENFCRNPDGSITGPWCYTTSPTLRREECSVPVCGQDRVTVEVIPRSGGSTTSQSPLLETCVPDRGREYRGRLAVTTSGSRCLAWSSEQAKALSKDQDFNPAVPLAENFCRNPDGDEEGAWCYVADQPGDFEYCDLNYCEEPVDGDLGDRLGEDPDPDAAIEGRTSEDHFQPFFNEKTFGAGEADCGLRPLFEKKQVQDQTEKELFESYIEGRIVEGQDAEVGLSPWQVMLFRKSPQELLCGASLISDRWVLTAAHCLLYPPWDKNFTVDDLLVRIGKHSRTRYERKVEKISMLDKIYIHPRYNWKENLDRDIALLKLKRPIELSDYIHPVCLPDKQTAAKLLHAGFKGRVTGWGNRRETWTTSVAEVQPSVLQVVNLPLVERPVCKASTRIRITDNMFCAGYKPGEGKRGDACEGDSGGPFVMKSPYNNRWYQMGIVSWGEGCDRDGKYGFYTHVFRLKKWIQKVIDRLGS
72 kDa type IV collagenase (Homo sapiens), sequence (P08253 whole entry, looked up): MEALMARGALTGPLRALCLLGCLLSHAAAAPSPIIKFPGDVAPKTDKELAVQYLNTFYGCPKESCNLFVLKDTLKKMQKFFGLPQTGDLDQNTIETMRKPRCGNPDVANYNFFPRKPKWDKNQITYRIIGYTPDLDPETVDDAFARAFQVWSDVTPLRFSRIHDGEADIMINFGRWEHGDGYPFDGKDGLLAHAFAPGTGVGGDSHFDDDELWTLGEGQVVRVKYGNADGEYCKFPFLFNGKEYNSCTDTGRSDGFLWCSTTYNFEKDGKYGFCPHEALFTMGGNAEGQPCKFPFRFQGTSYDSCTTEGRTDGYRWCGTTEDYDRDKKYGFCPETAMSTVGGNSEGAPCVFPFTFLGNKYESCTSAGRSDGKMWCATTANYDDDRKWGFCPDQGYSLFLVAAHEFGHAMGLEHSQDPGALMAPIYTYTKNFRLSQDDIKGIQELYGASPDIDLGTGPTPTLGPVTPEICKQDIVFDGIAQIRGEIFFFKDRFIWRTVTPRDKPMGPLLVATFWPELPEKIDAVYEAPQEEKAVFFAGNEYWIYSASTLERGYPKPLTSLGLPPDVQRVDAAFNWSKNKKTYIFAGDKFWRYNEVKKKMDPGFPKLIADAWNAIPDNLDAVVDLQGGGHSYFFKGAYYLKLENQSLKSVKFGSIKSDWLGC

As to `CCOC(=O)[C@]12Cc3cc(OC)ccc3[C@H]1N(C1CCCCC1)C(=O)c1cc(OC)ccc12`, the activity in assay [1] amounted to 57.6%; in assay [2], 75.7%.

In the case of `CC1CC(C)CC(C)C(O)C(C#N)=CC=CCC(C2CCCC2C(=O)O)OC(=O)CC(O)C(C)C1` (stereo not drawn), the activity in assay [1] was found to be 94%; in assay [2] it was 98.7%.

Regarding `Cc1ccccc1-[n+]1c(-c2ccccc2)cc(-c2ccccc2)cc1-c1ccccc1`, the activity in assay [1] was determined as 75.7%; in assay [2], 64.1%.

On to `CCCOC(=O)c1ccc(-[n+]2c(-c3ccccc3)cc(-c3ccccc3)cc2-c2ccccc2)cc1`, for which the figures for the activity in assay [1] and in assay [2] were 74.7% and 68.3%, respectively.

With `COC(=O)C12OCC34C(CC5C(C)=C(O)C(=O)CC5(C)C3C(O)C1O)OC(=O)C(OC(=O)/C=C(\C)C(C)C)C24` (stereo not drawn), the activity in assay [1] was 94.8%; in assay [2], 97.5%.

With `C[C@H]1O[C@@H](OC2CC[C@]3(C=O)[C@H]4CC[C@]5(C)[C@@H](C6=CC(=O)OC6)CC[C@]5(O)[C@@H]4CC[C@]3(O)C2)CC2OC(C)(C)OC21` (stereo partly drawn), the activity was determined as 85.6% in assay [1] and 92.4% in assay [2].

Take `COc1ccc(CC2NCC(O)C2OC(C)=O)cc1` (stereo not drawn): the activity in assay [1] amounted to 90.1%; in assay [2], 93.8%.

In the case of `COc1ccc(-n2nnnc2C(c2cc3ccccc3o2)N2CCC(n3c(=O)[nH]c4ccccc43)CC2)cc1` (stereo not drawn), the activity in assay [1] turned out to be 69.4%; in assay [2] it was 62.5%.

For the molecule `CNC(=O)Oc1ccc(-c2cn3cc(C)ccc3n2)cc1`, the activity in assay [1] was determined as 95.7%; in assay [2] it was 95.5%.

For `CC[C@H](C)[C@@H]1NC(=O)CNC(=O)c2csc(n2)[C@H](C(C)(C)O)OC(=O)C(C)(C)[C@H](CCCC(C)(Cl)Cl)OC(=O)c2csc1n2`, the activity in assay [1] amounted to 53.5%; in assay [2], 78.6%.

As for `CN(C)C(=O)Oc1ccc(-c2cn3cc(Cl)ccc3n2)cc1`, the activity stood at 80% in assay [1] and 85.6% in assay [2].

In the case of `CC1CCC(C(C)C)C(OC(=O)Cn2c(COc3ccccc3)[n+](C)c3ccccc32)C1` (stereo not drawn), the activity in assay [1] was 66.9%; in assay [2], 57.7%.

As for `COc1ccc2nc(-c3ccc(CN4CCC(n5c(=O)[nH]c6ccccc65)CC4)cc3)c(-c3ccccc3)nc2c1`, the activity worked out at 39.8% in assay [1] and 24.9% in assay [2].

Take `COc1ccc(N2C(=O)/C(=C/c3ccco3)C(=O)NC2=S)cc1`: the inhibition in assay [3] was 38.2% (active); in the assay with Prothrombin (Bos taurus), 24.5% (active).

The inhibition is the drop in the measured response relative to a control, in per cent.
